Results reported in PubChem BioAssay (NCI).
About 83,000 compounds went through this panel and 20% of them were active in at least one assay; those are over-represented in the sample as a whole.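 In brief: 96-well plates, 48 h treatment, single concentration, percent growth endpoint.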 The source made the active and inactive calls.

System: NCI-H322M lung
Assay: NCI-60 one-dose screen, 48 h (100 = growth as untreated, 0 = no growth, -100 = all killed)
Settings: 10 µM unless noted
Protocol: Growth inhibition of the NCI-H322M human Non-Small Cell Lung tumor cell line is measured as a screen for anti-cancer activity. Cells are grown in 96 well plates and exposed to the test compound for 48 hours. Compounds are tested at a single concentration, which is 10^-5 M for most compounds. The reported endpoint is percent growth (GI% or GIPRCNT), where numbers from 0 - 100% represent growth inhibition, and numbers from -100% - 0 represent cell death. For example, a value of 40 represents 60% growth inhibition. A value of 0 means no net growth occurred over the course of the experiment. A value of -40 indicates 40% of cells at the beginning of the experiment died by the end of the experiment. A value of -100 means all cells are dead at the end of the experiment.
NCI-60 Human Tumor Cell Lines Screen was performed using the standard one-dose NCI protocol, which is described in more detail at https://dtp.cancer.gov/discovery_development/nci-60/default.htm.
Compounds with GIPRCNT values below 10 were considered active. Activity score was based on GIPRCNT using the following formula: […]
Score is 0 for GIPRCNT values of 100 or above, 50 for GIPRCNT values of 0, and 100 for GIPRCNT values of -100.

Row | Compound | growth
1 | COc1cccc(N2CCN(c3ncnc4c3[nH]c3ccc(F)cc34)C[C@@H]2C)c1 | -39.9% (active)
2 | Cc1c(Nc2nnc(SCC(=O)Nc3sc4c(c3C#N)CCCC4)s2)c(=O)n(-c2ccccc2)n1C | 98.9% (inactive)
3 | Cc1nc2cnc(N)c(C#Cc3cncc(C(=O)Nc4ccc(Cl)c(C(F)(F)F)c4)c3)c2nc1C | 64.9% (inactive)
4 | Clc1ccc2oc3c(OCCCn4ccnc4)c4ccccc4nc3c2c1 | 73.2% (inactive)
5 | C/C(=N/NC(N)=S)c1ccc(Nc2nc(SCC(C)C)nc(-c3ccc(F)cc3)c2C#N)cc1 | 31.4% (inactive)
6 | CNC(=O)c1cc(-c2ccc(NC(=O)Nc3ccc(N4CCOCC4)c(C(F)(F)F)c3)cc2)nc2cccnc12 | 71.7% (inactive)
7 | C/C(=N\NC(N)=O)c1c(O)sc(=O)[nH]c1=O | 97.3% (inactive)
8 | COc1ccccc1C(=O)CSc1nc(Nc2ccc(S(N)(=O)=O)cc2)c2ccccc2n1 | 82.6% (inactive)
9 | COc1ccc2[nH]cc(-c3cc(N)n4nc(-c5c[nH]c6ccc(OC)cc56)cc4n3)c2c1 | 25.4% (inactive)
10 | CCCC(=O)NC(c1cccnc1)c1cc(C)c2cccnc2c1O (stereo not given) | 32.4% (inactive)
11 | C[C@@H]1CN(c2ccc3ncc(C#Cc4cncc(C(=O)Nc5ccc(CN6CCN(C)CC6)c(C(F)(F)F)c5)c4)n3n2)C[C@H](C)O1 | -19.4% (active)
12 | Oc1c(Cl)cc(Cl)c2ccc(CN3CCCCC3)nc12 | 37.9% (inactive)
13 | c1ccc2c(NCCCN3CCOCC3)c3oc4ccccc4c3nc2c1 | -17.5% (active)
14 | CC(C)(C)Nc1nc2c(OCCc3ccccc3)cccn2c1-c1ccc(Cl)cc1 | 24.6% (inactive)
15 | CC(=O)Nc1cc(F)cc(-c2ccc3[nH]cc(-c4ccccc4)c3n2)c1 | 33.4% (inactive)
16 | O=C1c2c(c3c4cc(Br)ccc4[nH]c3c3ccc4ccccc4c23)C(=O)N1CCO | 96.8% (inactive)
17 | CCN1C(=S)N(CC)C2C1NN=C1SC(c3ccccc3)=CC(=O)N12 (stereo not given) | 110% (inactive)
18 | N#Cc1nc(-c2ccccc2)oc1N1CC[C@@H](CO)C1 | 93.8% (inactive)
19 | CC(C)(C)OC(=O)N1C(=O)c2c(c3c4ccccc4[nH]c3c3ccc4ccccc4c23)C1=O | 52.8% (inactive)
20 | COc1ccccc1/C=C/C=N/NC1=NC2C(S1)N(C)C(=O)N2C (stereo not given) | 51.7% (inactive)

Row | Compound | growth
21 | CO/N=C1\CCc2c(sc(NC(=O)c3cccc(C(F)(F)F)c3)c2C(N)=O)C1 | 19.9% (inactive)
22 | C#Cc1nc(C2=C(C)/C(=N/OCc3ccccc3)CC2)cs1 | 92.6% (inactive)
23 | COc1ccc(/C=N/NC(=O)c2[nH]c3ccc(Br)cc3c2-c2ccccc2)o1 | 44.2% (inactive)
24 | CC(C)(C)Nc1nc2c(OCCc3ccccc3)cccn2c1-c1ccc(O)cc1 | 89.9% (inactive)
25 | CCN1CCN(S(=O)(=O)c2oc(-c3ccc(Cl)cc3)nc2C#N)CC1 | 96.5% (inactive)
26 | O=C(N/N=C/c1cccs1)c1[nH]c2ccc(Br)cc2c1-c1ccccc1 | 44.7% (inactive)
27 | N#Cc1c(-c2ccc(Cl)cc2)nc(SCc2ccccc2)nc1N1CCNCC1 | 79.6% (inactive)
28 | O=C1c2c(c3c4cccnc4[nH]c3c3ccc4ccccc4c23)C(=O)N1CCO | 95% (inactive)
29 | COc1ccc(Cc2nn(CC(=O)N/N=C/c3ccc(Cl)cc3)c(=O)c3c(C)noc23)cc1 | 94.8% (inactive)
30 | CC(=O)Oc1ccccc1C(=O)Nc1ccc(C(=O)/C=C/c2ccncc2)cc1 | 78.3% (inactive)
31 | O=c1/c(=C\c2ccc(-c3ccccc3)o2)sc2nc(-c3ccccc3)nn12 | 105% (inactive)
32 | C#C[C@]1(O)CC[C@H]2[C@@H]3CC=C4c5sc(-c6ccc(F)cn6)nc5CC[C@]4(C)[C@H]3CC[C@@]21C | 65.4% (inactive)
33 | [Cl][Ru].c1ccc(-c2cccc(-c3ccccn3)n2)nc1.c1ccc(-c2ccnc3c2ccc2c(-c4ccccc4)ccnc23)cc1 | 76.6% (inactive)
34 | CCN(CC)c1ccc(C=O)c(OCc2cn(CC(=O)Nc3ccc(Cl)cc3)nn2)c1 | 94.9% (inactive)
35 | c1ccc2c(NCCCn3ccnc3)c3oc4ccccc4c3nc2c1 | -13.4% (active)
36 | Cc1cc2nc3c4cc(Cl)ccc4n(CC(=S)NCCN(C)C)c3nc2cc1C | 40.1% (inactive)
37 | N#Cc1nc(-c2ccccc2)oc1S(N)(=O)=O | 100% (inactive)
38 | COc1ccc(NC2=CC(=O)C(C)=C(C)C2=O)cc1 | 103% (inactive)
39 | O=C1[C@H]2Cc3c([nH]c4ccccc34)[C@@H](c3ccc(Br)cc3)N2C(=O)CN1C1CCN(Cc2ccccc2)CC1 | 67% (inactive)
40 | O=C(CSc1nc2sc3c(c2c(=O)n1-c1ccc(Cl)cc1)CCCC3)NNC(=O)Nc1cccc(C(F)(F)F)c1 | 49.4% (inactive)
